Data from PubChem BioAssay (NCI).
The panel holds about 83,000 compounds, 20% with a hit somewhere; the sample as a whole holds those more often.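 Step 1: grow cells in 96-well plates. Step 2: add test compound at a single concentration. Step 3: incubate 48 h. Step 4: record percent growth.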 Calls of active or inactive are those of the source. The calls were made as follows: active = growth percent below 10; inactive = the rest.

Experiments:
Test in all cases: NCI-60 one-dose screen, 48 h (100 = growth as untreated, 0 = no growth, -100 = all killed)
[1] = test system: DU-145 prostate; conditions: 10 µM unless noted
[2] = test system: K-562 leukemia; conditions: 10 µM unless noted
[3] = test system: MALME-3M melanoma; conditions: 10 µM unless noted
[4] = test system: MDA-MB-231 breast; conditions: 10 µM unless noted
[5] = test system: RXF 393 renal; conditions: 10 µM unless noted
[6] = test system: SF-268 CNS; conditions: 10 µM unless noted
[7] = test system: SF-295 CNS; conditions: 10 µM unless noted
[8] = test system: SF-539 CNS; conditions: 10 µM unless noted
[9] = test system: UACC-257 melanoma; conditions: 10 µM
[10] = test system: M14 melanoma; conditions: 10 µM unless noted
[11] = test system: HCT-15 colon; conditions: 10 µM unless noted
[12] = test system: HT29 colon; conditions: 10 µM unless noted
[13] = test system: SNB-19 CNS; conditions: 10 µM unless noted
[14] = test system: U251 CNS; conditions: 10 µM unless noted
[15] = test system: PC-3 prostate; conditions: 10 µM unless noted
[16] = test system: SK-MEL-5 melanoma; conditions: 10 µM unless noted
[17] = test system: UACC-62 melanoma; conditions: 10 µM unless noted
[18] = test system: LOX IMVI melanoma; conditions: 10 µM unless noted
[19] = test system: SK-MEL-28 melanoma; conditions: 10 µM unless noted

Measured: growth

COc1cc(C2=NN(C(C)=O)C(c3ccc(N4CCOCC4)cc3)C2)cc(OC)c1OC (centres undefined)
inactive: [1] 107% | [2] 114% | [3] 94.4% | [4] 92% | [5] 108% | [6] 99% | [7] 101% | [8] 102% | [9] 103% | [10] 84.1% | [11] 107% | [12] 109% | [13] 98.6% | [14] 104% | [15] 106% | [16] 97.7% | [17] 87.8% | [18] 98.1% | [19] 104%

Oc1ccc(CSc2nnc(-c3cnccn3)n2-c2ccccc2)c2cccnc12
inactive: [1] 35.6% | [2] 19.6% | [3] 42.9% | [4] 32.1% | [5] 33.7% | [6] 22.4% | [8] 22.7% | [9] 17.4% | [10] 16.8% | [11] 19.3% | [12] 79.5% | [13] 19.7% | [14] 20.4% | [15] 30% | [18] 15.5% | [19] 32.5%
active: [7] 7.13% | [16] -22.6% | [17] 2.61%

COc1cc2cc(Oc3ccc(NC(=O)c4cccc(C(F)(F)F)c4)cc3)c(C)nc2cc1OCCN(C)C
inactive: [1] 68.6% | [4] 79% | [5] 39.6% | [6] 92% | [8] 63.3% | [9] 93.2% | [10] 80.8% | [12] 27.5% | [13] 94.2% | [14] 63.4% | [15] 74.2% | [17] 89.4% | [19] 72.2%
active: [2] 7.14% | [3] -73.7% | [7] -50.5% | [11] -8.74% | [16] -7.47% | [18] -81.3%

CCN(CC)CCCC(C)NCC(=O)NC(c1ccc2c(c1)OCO2)c1cc(Cl)c2cccnc2c1O (centres undefined)
active: [3] 5.27% | [7] -53.3% | [8] 6.63% | [10] -9.39% | [16] -77.4% | [17] -17.6% | [18] -30.1%
inactive: [1] 44.2% | [2] 10.6% | [4] 35.5% | [5] 67.5% | [6] 22.7% | [9] 76.6% | [11] 20.6% | [12] 23.6% | [13] 38.1% | [14] 30.2% | [15] 20.1% | [19] 46.5%

Cn1nc(Nc2ccccc2)c(C(=O)NN)c1N
inactive: [1] 106% | [2] 108% | [3] 90.9% | [4] 93% | [5] 109% | [6] 103% | [7] 103% | [8] 96% | [9] 102% | [10] 101% | [11] 97.8% | [12] 103% | [13] 101% | [14] 102% | [15] 95.1% | [16] 99.3% | [17] 96.8% | [18] 97.2% | [19] 103%

Oc1ccccc1/C=N/Nc1nc(N/N=C/c2ccccc2O)nc(N2CCOCC2)n1
active: [5] -0.648% | [11] 3.87% | [18] 4.04%
inactive: [1] 35.5% | [2] 25.4% | [3] 52.6% | [4] 36.3% | [6] 72.3% | [7] 19.6% | [8] 51.8% | [9] 53.3% | [10] 37.6% | [12] 34.2% | [13] 41.7% | [14] 22% | [15] 24.1% | [16] 65.8% | [17] 88.8% | [19] 28%

CCCC(=O)NC(c1cccnc1)c1ccc2c(C)ccnc2c1O (centres undefined)
inactive: [1] 30.1% | [2] 21.4% | [3] 21.2% | [4] 32.9% | [5] 20.4% | [6] 21.9% | [7] 17.8% | [8] 14.6% | [11] 26.9% | [12] 20.3% | [13] 37.8% | [14] 26.7% | [15] 36.4% | [19] 30.4%
active: [9] 5.9% | [10] 9.45% | [16] 4.06% | [17] -7.84% | [18] 9.72%

NNC(=O)c1sc2nc(-c3cnccn3)cc(-c3cccs3)c2c1N
inactive: [1] 104% | [2] 95.5% | [3] 95.6% | [4] 79% | [5] 102% | [6] 93.5% | [7] 104% | [8] 94.9% | [9] 115% | [10] 105% | [11] 89.9% | [12] 106% | [13] 88.2% | [14] 90% | [15] 90.1% | [16] 97.2% | [17] 93.7% | [18] 83.2% | [19] 101%

O=C(O)c1ccc(-n2cc(CNc3ccc(F)cc3)c(-c3ccc(C(F)(F)F)cc3)n2)cc1
inactive: [1] 98.2% | [2] 58.6% | [3] 97.6% | [4] 100% | [5] 88.2% | [6] 80.9% | [7] 63.9% | [8] 88.8% | [9] 90.9% | [10] 92.6% | [11] 65.4% | [12] 96.9% | [13] 84.3% | [14] 79.3% | [15] 79.4% | [16] 67.9% | [17] 89.9% | [18] 99.5% | [19] 88.1%

COc1cc(/C=N/n2cnc3oc(-c4ccccc4)cc3c2=N)cc(CN2CCN(C)CC2)c1O
inactive: [1] 110% | [2] 26.3% | [3] 113% | [4] 79.3% | [5] 27.7% | [6] 93.6% | [7] 109% | [8] 94% | [9] 106% | [10] 103% | [11] 81.4% | [12] 48.3% | [13] 110% | [14] 108% | [15] 77.7% | [16] 87.9% | [17] 102% | [18] 79% | [19] 94.1%

Oc1ccc(CSc2nnc(-c3ccc(Cl)cc3)o2)c2cccnc12
active: [7] 5.94% | [10] 9.55% | [17] 5.12% | [18] 4.17%
inactive: [1] 31.8% | [2] 16.2% | [3] 36.8% | [4] 52.1% | [5] 52.2% | [6] 24.2% | [8] 17% | [9] 18.8% | [11] 14.4% | [12] 102% | [13] 16.5% | [14] 10.5% | [15] 21.4% | [16] 11.1% | [19] 26.6%

O=C(CN1C(=O)S/C(=C\c2ccccc2)C1=O)Nc1ccc(C(=O)/C=C/c2cc3ccccc3nc2Cl)cc1
inactive: [1] 91.4% | [2] 51.2% | [3] 91.1% | [4] 90.2% | [5] 109% | [6] 81.8% | [7] 81% | [8] 90.8% | [9] 71.3% | [10] 78.8% | [11] 88.5% | [12] 94.8% | [13] 86.2% | [14] 93.4% | [15] 81.6% | [16] 24.3% | [17] 66.2% | [18] 73.3% | [19] 95.8%

O=C(NNc1nc2cc(F)cc(F)c2n2cccc12)c1ncccn1
active: [8] -0.152% | [10] -18.1% | [16] -40.9% | [17] 2.21% | [18] 5.13%
inactive: [1] 20.6% | [2] 17.8% | [3] 25.9% | [4] 34.9% | [5] 33% | [6] 13.6% | [7] 12.6% | [9] 12.9% | [11] 26.2% | [12] 25.4% | [13] 20% | [14] 14.4% | [15] 31.6% | [19] 22.8%

O=C1[C@@H]2Cc3c([nH]c4ccccc34)[C@H](c3c(Cl)cccc3Cl)N2C(=O)CN1C1CCN(Cc2c(F)cccc2F)CC1
inactive: [1] 58.8% | [2] 66.3% | [3] 64.9% | [4] 69% | [5] 65.4% | [6] 76.1% | [7] 101% | [8] 52.2% | [9] 99.1% | [10] 75.2% | [11] 52.2% | [12] 63.9% | [13] 81.7% | [14] 73.5% | [15] 69.9% | [16] 53.4% | [17] 76.8% | [19] 75%
active: [18] -47.1%

COc1cc(/C=N/n2cnc3oc(-c4ccccc4)cc3c2=N)cc(CN2CCCC2)c1O
inactive: [5] 15.7% | [6] 88.6% | [7] 90.5% | [8] 93.5% | [9] 109% | [10] 14.1% | [13] 21.8% | [16] 91.5% | [17] 96.7% | [19] 91.6%
active: [1] 7.65% | [2] 0.0184% | [3] -45% | [4] -70% | [11] -85.2% | [12] -48.2% | [14] -45.7% | [15] -68.6% | [18] -88.5%

Cc1nn(-c2ccc(Cl)cc2)c(C)c1N=Nc1ccc2oc(=O)ccc2c1
inactive: [1] 74.5% | [2] 73.5% | [3] 89.5% | [4] 77.5% | [5] 79.4% | [6] 85.1% | [7] 90% | [8] 62.1% | [9] 94.6% | [10] 104% | [11] 81.4% | [12] 94.5% | [13] 97.3% | [14] 82.8% | [15] 80.3% | [16] 84.3% | [17] 80.5% | [18] 69.6% | [19] 82.5%
